# Active and inactive are the calls of the source.
# Key:
# [1] = small molecules captured by biotinylated probe aFSTL3 – biochemical, small-molecule microarray, fluorescence 635/667, stem cell growth factor project, primary screen (AID 1064); settings: higher = more signal;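 further: measures binding of the biotinylated anti-FSTL3 antibody to printed compounds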
# [2] = binders from COS7 lysate, DM2A8 probe, primary screen, torsin A project, cell lysate, small-molecule microarray, fluorescence 635/667 (AID 1065); settings: higher = more signal, COS7 lysate expressing mutant human TOR1A
# [3] = small molecules captured by biotinylated probe aFGF2 – biochemical, small-molecule microarray, fluorescence 635/667, stem cell growth factor project, primary screen (AID 1067); settings: higher = more signal;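 further: measures binding of biotinylated aFGF2 protein to printed compounds on slides; z-score merges feature fluorescence and signal-to-noise across triplicate slides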
# [4] = small molecules captured by biotinylated probe aFGF10 – biochemical, small-molecule microarray, fluorescence 635/667, stem cell growth factor project, primary screen (AID 1071); settings: higher = more signal;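 further: score merges 667 nm spot intensity and signal to noise from triplicate slides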
# [5] = biological target: Neurogenic locus notch homolog protein 2 (Homo sapiens) (UniProt Q04721); assay: small molecules binding Notch2 protein – biochemical, small-molecule microarray, 635 nm fluorescence, stem cell growth factors, primary screen (AID 1073); settings: higher = more signal
# [6] = biological target: Pro-neuregulin-1, membrane-bound isoform (Homo sapiens) (UniProt Q02297); assay: small molecules binding neuregulin-1 protein – biochemical, small-molecule microarray, fluorescence 635/667, psychiatric disease protein project, primary screen (AID 1075); settings: NRG1 binding, 635 nm fluorescence, higher = more signal;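 further: score combines 667 nm spot fluorescence with signal to noise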
# Chain of Pro-neuregulin-1, membrane-bound isoform (Homo sapiens) (Q02297 whole entry, looked up, the tested form may be a part, canonical isoform): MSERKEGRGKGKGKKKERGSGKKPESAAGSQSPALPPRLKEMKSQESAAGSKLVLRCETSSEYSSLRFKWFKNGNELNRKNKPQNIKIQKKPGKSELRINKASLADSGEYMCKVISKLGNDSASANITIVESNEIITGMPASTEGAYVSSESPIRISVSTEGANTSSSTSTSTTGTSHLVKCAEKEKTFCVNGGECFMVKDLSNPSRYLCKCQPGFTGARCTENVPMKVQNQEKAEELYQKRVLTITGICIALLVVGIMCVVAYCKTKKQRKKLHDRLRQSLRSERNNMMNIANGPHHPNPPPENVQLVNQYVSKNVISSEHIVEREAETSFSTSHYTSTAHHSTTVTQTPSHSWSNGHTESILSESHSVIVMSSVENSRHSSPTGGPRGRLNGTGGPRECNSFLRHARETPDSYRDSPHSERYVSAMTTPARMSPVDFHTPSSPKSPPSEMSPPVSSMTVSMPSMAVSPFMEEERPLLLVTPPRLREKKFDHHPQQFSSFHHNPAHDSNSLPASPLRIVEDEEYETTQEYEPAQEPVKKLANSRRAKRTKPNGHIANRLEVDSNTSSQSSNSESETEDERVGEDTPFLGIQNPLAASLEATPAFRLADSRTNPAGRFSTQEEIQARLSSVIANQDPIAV
# [7] = tested on: Neuregulin-1 EGF-like domain; assay: small molecules binding NRG1 EGF domain – biochemical, small-molecule microarray, 635 nm fluorescence, primary screen (AID 1081); settings: higher = more signal;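 further: binding of the protein to compounds printed on small-molecule microarray slides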
# [8] = FRG1 expression reporter modulators in myotubes – cell-based, C2C12 myotubes, firefly/Renilla luciferase, luminescence, FRG1 inhibition for FSHD, primary screen (AID 1084); settings: FRG1 promoter luciferase, higher = more signal, called active from +8 up or from −8 down
# [9] = small molecules captured by biotinylated probe aFST – biochemical, small-molecule microarray, fluorescence 635/667, stem cell growth factor project, primary screen (AID 1086); settings: higher = more signal;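 further: score merges 667 nm fluorescence with signal-to-noise of each printed compound spot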
# [10] = binders of probe aHhip on microarray, primary screen, stem cell growth factor project, biochemical, small-molecule microarray, fluorescence 635/667 (AID 1087); settings: higher = more signal;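 further: score merges spot fluorescence at 667nm with spot signal to noise ratio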
# [11] = tested on: PRMT1 (protein arginine N-methyltransferase 1); assay: small molecules binding arginine methyltransferase PRMT1 – biochemical, small-molecule microarray, 635 nm fluorescence, primary screen (AID 1088); settings: higher = more signal;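 further: binding of Prmt1 protein to compounds spotted on small-molecule microarray slides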
# [12] = growth effects on S. cerevisiae YJM789 – YJM789 clinical isolate, OD600, 24 h, basal, primary screen (AID 1089); settings: higher = more signal, called active from +8 up or from −8 down;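 further: growth of clinical yeast isolate S. cerevisiae YJM 789 seeded 1000 cells per well; test concentration not given here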
# [13] = S. pombe growth modifiers, basal conditions – strain 972, OD600, 24 h, no modulator, primary screen (AID 1090);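 further: basal condition with compound alone and no growth modifier present; test concentration not given here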; settings: S. pombe 972 growth, higher = more signal, called active from +8 up or from −8 down
# [14] = budding yeast growth modifiers under rapamycin – strain BY4716, OD600, 96 h, primary screen (AID 1091); further: test concentration not given here; settings: S. cerevisiae BY4716 + rapamycin, higher = more signal, called active from +8 up or from −8 down
# [15] = biological target: Torsin-1A-interacting protein 2 (Homo sapiens) (UniProt Q8NFQ8); assay: small molecules binding lysate-expressed LULL1 – cell lysate, human LULL1 lysate, 635/667 nm fluorescence, primary screen (AID 1092); settings: small-molecule microarray, hLULL1 lysate binding, 635 nm fluorescence; higher = more signal;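 further: probe is lysate of COS7 cells overexpressing human LULL1; score merges per-feature 667 nm fluorescence with signal-to-noise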
# Chain of Torsin-1A-interacting protein 2 (Homo sapiens) (Q8NFQ8 whole entry, looked up): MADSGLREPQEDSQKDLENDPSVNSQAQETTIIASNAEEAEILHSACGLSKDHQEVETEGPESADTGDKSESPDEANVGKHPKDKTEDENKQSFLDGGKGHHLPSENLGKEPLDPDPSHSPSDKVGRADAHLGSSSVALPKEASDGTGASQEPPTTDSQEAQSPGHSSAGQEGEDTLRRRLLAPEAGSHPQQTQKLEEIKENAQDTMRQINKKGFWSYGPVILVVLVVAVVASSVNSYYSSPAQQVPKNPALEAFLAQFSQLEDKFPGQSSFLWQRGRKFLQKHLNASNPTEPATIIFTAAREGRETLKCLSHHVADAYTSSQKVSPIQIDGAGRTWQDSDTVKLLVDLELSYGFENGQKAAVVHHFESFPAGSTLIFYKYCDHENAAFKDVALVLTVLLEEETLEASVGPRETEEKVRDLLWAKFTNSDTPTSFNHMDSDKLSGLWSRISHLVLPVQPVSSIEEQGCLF
# [16] = optical density change of DRC41 E. coli – strain DRC41, OD650, 24 h, E. coli filamentation project, primary screen (AID 1093);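 further: MC1000 strain lacking acrAB efflux and sulA so SOS filamentation is blocked; test concentration not given here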; settings: E. coli DRC41 growth, higher = more signal, called active from +8 up or from −8 down
# [17] = probe aLefty2 binding to arrayed compounds – biochemical, biotinylated probe, 635/667 nm fluorescence, primary screen (AID 1094); settings: small-molecule microarray, higher = more signal;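 further: score merges spot fluorescence near 667 nm with spot signal-to-noise ratio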
# [18] = tested on: Noggin (protein binding on small-molecule microarray); assay: small molecules binding Noggin protein – biochemical, 635/667 nm fluorescence, primary screen (AID 1095); settings: 635 nm fluorescence, higher = more signal;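 further: score merges 667 nm feature fluorescence with signal to noise over triplicate slides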
# [19] = biological target: Neurogenic locus notch homolog protein 3 (Homo sapiens) (UniProt Q9UM47); assay: small molecules binding NOTCH3 protein – biochemical, 635/667 nm fluorescence, primary screen (AID 1096); settings: small-molecule microarray, 635 nm fluorescence, higher = more signal
# Chain of Neurogenic locus notch homolog protein 3 (Homo sapiens) (Q9UM47 whole entry, looked up): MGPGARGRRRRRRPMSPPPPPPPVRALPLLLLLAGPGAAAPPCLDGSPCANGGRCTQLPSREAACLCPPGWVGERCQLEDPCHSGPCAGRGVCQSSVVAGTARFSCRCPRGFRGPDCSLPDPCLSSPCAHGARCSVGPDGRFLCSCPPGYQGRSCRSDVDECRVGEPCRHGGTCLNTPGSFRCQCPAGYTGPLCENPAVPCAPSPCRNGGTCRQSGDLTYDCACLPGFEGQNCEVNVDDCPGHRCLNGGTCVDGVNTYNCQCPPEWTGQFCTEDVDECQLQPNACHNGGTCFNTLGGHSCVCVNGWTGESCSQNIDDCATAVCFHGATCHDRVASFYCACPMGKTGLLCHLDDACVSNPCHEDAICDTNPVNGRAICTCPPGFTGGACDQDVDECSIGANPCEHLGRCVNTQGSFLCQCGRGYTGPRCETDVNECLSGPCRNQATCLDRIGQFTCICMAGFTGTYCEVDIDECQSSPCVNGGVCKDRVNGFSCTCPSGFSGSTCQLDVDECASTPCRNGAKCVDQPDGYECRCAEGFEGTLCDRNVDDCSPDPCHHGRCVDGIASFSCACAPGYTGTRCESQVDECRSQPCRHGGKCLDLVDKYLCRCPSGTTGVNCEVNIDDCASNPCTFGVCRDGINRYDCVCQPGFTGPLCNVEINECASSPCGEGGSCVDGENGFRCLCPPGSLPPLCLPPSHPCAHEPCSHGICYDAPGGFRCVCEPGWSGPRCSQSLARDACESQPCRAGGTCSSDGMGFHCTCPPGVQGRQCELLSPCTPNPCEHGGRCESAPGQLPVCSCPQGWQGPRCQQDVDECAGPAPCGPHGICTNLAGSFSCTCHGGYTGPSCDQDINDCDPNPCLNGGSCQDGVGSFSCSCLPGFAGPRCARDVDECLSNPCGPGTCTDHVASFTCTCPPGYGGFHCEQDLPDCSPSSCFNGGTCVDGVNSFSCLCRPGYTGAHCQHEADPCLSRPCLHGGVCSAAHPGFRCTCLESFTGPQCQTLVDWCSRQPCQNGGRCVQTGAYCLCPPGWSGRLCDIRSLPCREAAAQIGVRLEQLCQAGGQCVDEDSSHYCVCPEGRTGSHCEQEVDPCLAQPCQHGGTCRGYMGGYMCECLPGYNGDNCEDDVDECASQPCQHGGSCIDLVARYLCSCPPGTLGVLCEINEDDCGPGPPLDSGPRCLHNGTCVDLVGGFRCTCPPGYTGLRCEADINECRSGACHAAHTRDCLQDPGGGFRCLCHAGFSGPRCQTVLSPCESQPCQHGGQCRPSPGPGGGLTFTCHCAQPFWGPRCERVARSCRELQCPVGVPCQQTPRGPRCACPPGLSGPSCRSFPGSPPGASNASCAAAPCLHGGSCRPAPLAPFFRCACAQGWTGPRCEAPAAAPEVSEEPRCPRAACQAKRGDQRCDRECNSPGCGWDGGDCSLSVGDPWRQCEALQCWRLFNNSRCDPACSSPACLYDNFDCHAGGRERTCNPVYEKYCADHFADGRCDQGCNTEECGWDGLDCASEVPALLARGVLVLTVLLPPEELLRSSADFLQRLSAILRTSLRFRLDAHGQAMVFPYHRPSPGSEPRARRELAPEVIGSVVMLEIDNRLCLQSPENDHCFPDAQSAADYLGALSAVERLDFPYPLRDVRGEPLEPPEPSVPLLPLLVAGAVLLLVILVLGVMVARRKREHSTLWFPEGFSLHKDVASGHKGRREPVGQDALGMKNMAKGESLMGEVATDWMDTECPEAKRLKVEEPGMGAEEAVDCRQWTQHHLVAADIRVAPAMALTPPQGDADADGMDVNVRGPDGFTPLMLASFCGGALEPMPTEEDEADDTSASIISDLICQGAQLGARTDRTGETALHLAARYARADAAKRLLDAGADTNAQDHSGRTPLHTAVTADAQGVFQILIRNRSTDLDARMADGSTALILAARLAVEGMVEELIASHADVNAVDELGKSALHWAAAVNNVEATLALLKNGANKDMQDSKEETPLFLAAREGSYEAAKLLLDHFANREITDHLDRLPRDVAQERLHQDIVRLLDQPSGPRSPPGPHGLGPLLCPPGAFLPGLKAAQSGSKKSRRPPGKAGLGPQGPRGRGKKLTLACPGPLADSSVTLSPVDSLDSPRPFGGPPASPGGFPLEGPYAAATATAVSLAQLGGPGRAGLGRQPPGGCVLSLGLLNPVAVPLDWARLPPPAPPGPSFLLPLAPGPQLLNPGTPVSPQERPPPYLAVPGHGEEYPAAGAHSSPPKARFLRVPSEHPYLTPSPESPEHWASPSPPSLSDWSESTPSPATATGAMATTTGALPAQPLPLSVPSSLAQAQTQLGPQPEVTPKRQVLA
# [20] = probe aEGFR binding to arrayed compounds – biochemical, biotinylated probe, 635/667 nm fluorescence, primary screen (AID 1097); settings: small-molecule microarray, higher = more signal;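 further: probe is a biotinylated anti-EGFR antibody binding compounds printed on slides; score combines fluorescence near 667 nm and signal to noise of each spot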
SMILES,composite z-score [1],composite z-score [2],composite z-score [3],composite z-score [4],composite z-score [5],composite z-score [6],composite z-score [7],z-score [8],composite z-score [9],composite z-score [10],composite z-score [11],z-score [12],z-score [13],z-score [14],composite z-score [15],z-score [16],composite z-score [17],composite z-score [18],composite z-score [19],composite z-score [20]
COc1ccc([Si](C)(C)[C@@H]2[C@@H](CCO)O[C@]3(C(=O)N(Cc4ccc(N5CCCCC5=O)cc4)c4ccccc43)[C@H]2C)cc1,-0.343,0.299,0.0344,0.913,0.0177,0.919,1.15,-4.78 (inactive),0.203,0.0373,1.53,-0.102 (inactive),0.0767 (inactive),3.05 (inactive),2.09,1.2 (inactive),-0.181,0.731,1.11,-0.0828
CC(CO)N1C(=O)[C@@H]2[C@H]3C(=O)OCC=C[C@H]3OC23C=CCN(Cc2ccccc2)C(=O)[C@@H]13 (stereo not given in full),0.0457,-0.31,-0.166,-0.166,-0.374,-0.622,0.307,-0.282 (inactive),-0.531,0.12,-1.28,-0.163 (inactive),-0.528 (inactive),-1.45 (inactive),1.41,2.31 (inactive),-0.219,-0.662,0.0095,-0.206
Cc1cc(C)c(C(O)C2C=CC3C(=O)N(c4ccccc4)C(=O)C3N2Nc2ccc(C(C)C)cc2)c(C)c1 (stereo not given),0.224,0.243,0.172,0.941,1.66,1.91,1.25,1.44 (inactive),1.37,0.128,1.57,1.14 (inactive),0.863 (inactive),1.26 (inactive),3.42,-1.87 (inactive),0.255,-0.163,1.03,-0.0172
COc1ccc(-c2nc(-c3ccccc3)c3c(c2C)CO[Si]3(C(C)C)C(C)C)cn1,-0.367,0.0662,-0.087,0.296,0.296,-0.199,-0.196,0.702 (inactive),-0.0377,0.176,0.569,-0.195 (inactive),-0.391 (inactive),-0.0892 (inactive),0.498,-1.5 (inactive),-0.162,1.09,0.0188,0.0361
COCCOC(=O)N1C(=O)[C@@]2(c3cc(C#CC4=CCCCC4)ccc31)[C@H](c1ccc(OCCO)cc1)N1[C@H](c3ccccc3)[C@H](c3ccccc3)OC(=O)[C@H]1[C@@H]2C(=O)N1CCN(c2ncccn2)CC1,0.0516,0.504,0.0664,0.874,1.31,0.521,1.05,-0.64 (inactive),0.59,0.0053,1.46,0.372 (inactive),1.23 (inactive),3.64 (inactive),1.73,1.37 (inactive),0.0444,0.788,1.1,0.0289
CCCCCCc1nc(C2CC2)cc2c1[Si](C(C)C)(C(C)C)OC2,0.355,-0.376,-0.14,-0.715,-1.13,-0.526,-1.17,1.19 (inactive),-0.319,-0.137,-0.439,0.01 (inactive),-0.183 (inactive),0.0489 (inactive),-0.908,-0.772 (inactive),-0.152,-0.798,-0.861,-0.228
CCOC(=O)C[C@H]1[C@H](OC(=O)c2ccc(C(=O)c3ccccc3)cc2)[C@@H](NC(=O)Cc2ccc(OC)cc2)c2cc(OCCCO)ccc2N1C(=O)c1ccccc1,-0.045,0.135,-0.107,0.172,0.227,-0.104,0.676,-0.587 (inactive),0.518,-0.0994,0.139,-0.12 (inactive),0.169 (inactive),-0.378 (inactive),1.19,-0.978 (inactive),0.0759,0.359,-0.0979,-0.0219
COC(=O)C(CC#Cc1ccc2c(c1)[C@]1(C(=O)N2)[C@H](c2ccccc2OCCO)N2[C@H](c3ccccc3)[C@H](c3ccccc3)OC(=O)[C@H]2[C@@H]1C(=O)NC[C@H](O)c1ccccc1)C(=O)OC,-0.881,0.711,-0.0307,0.767,0.982,1.36,1.25,-1.42 (inactive),-0.158,-0.4,1.54,2.51 (inactive),1.32 (inactive),4.78 (inactive),3.25,0.282 (inactive),-0.324,1.1,1.04,-0.147
CCCC[C@@H]1C[C@H]1[C@@H](NC(=O)c1cccs1)c1ccc(C(F)(F)F)cc1,0.211,-0.0988,-0.0783,-0.618,-0.845,-0.265,-0.743,-0.878 (inactive),0.0353,0.948,0.183,1.19 (inactive),1.01 (inactive),-0.0454 (inactive),-0.683,-1.72 (inactive),-0.0009,-0.345,-0.182,-0.168
CC(C)C[C@@H]1NC(=O)[C@@H]2C[C@H](C(=O)NCCCCN(C)C)[C@H](c3cccc(OCCO)c3)N2C1=O,0.0116,1.47,-0.143,-0.242,-0.416,0.204,1.19,6.17 (inactive),-0.612,-0.192,0.751,-1.01 (inactive),0.162 (inactive),-1.01 (inactive),2.85,0.659 (inactive),-0.0258,0.592,-0.087,-0.183
